Screening results: PubChem BioAssay, National Center for Advancing Translational Sciences (NCATS)
Compounds with a hit are over-represented: about 2.3% of the library has one in this group of screens.
BRCT inh green = inhibitors of human BRCA1 BRCT-phosphoprotein interaction (green fluorophore); BRCA1 BRCT-phosphopeptide binding, green fluorescence polarization; AID 875; P38398; Potency, µM (series often up to 76.9 µM), usual class: inhibitors; 75,000 tested, 0.05% active
Target sequence (P38398 whole entry, looked up): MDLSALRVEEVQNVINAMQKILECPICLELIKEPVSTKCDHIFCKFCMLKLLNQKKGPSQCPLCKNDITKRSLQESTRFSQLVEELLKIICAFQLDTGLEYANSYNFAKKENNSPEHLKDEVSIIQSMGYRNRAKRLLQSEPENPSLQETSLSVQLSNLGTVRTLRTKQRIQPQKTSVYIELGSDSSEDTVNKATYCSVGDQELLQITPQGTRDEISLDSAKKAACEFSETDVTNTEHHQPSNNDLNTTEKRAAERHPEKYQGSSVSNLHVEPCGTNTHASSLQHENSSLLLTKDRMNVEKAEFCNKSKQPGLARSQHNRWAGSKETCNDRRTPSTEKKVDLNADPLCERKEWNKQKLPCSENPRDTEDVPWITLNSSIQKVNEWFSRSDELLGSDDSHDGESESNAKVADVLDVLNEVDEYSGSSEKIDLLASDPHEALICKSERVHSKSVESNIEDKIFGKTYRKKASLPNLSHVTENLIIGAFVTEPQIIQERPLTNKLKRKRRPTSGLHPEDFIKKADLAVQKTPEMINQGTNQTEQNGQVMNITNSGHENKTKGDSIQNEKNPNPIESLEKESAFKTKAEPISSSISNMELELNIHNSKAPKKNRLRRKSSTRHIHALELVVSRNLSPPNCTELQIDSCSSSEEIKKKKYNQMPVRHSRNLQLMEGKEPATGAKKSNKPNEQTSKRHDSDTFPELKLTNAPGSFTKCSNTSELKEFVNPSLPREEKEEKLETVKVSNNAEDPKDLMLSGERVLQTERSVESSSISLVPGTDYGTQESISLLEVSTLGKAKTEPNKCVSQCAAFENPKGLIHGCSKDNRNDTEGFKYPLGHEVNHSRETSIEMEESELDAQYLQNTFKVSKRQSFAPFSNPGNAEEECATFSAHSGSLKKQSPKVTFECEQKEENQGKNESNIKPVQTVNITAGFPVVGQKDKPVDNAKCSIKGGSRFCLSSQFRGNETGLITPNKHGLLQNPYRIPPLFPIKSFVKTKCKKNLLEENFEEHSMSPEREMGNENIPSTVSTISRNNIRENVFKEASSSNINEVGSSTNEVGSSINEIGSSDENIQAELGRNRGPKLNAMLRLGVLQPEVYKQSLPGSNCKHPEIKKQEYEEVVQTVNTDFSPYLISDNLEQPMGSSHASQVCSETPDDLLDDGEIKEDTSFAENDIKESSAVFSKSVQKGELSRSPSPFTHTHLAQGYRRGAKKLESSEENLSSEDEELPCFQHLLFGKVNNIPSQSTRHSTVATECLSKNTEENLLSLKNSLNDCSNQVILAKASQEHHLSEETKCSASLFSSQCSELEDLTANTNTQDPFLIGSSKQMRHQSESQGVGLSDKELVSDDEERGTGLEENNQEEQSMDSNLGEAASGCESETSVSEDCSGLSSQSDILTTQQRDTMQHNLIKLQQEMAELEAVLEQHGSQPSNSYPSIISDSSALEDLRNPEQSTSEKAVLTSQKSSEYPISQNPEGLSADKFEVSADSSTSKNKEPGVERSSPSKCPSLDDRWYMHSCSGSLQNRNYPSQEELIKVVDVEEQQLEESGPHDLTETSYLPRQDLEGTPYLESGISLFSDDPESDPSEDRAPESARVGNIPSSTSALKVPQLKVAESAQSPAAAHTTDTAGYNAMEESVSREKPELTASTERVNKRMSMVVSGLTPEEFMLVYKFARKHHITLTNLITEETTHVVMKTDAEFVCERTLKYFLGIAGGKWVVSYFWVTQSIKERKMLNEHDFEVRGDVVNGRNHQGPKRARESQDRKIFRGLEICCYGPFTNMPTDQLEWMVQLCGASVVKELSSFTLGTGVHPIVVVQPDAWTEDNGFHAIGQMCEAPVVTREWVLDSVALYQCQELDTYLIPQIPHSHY
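Compounds were incubated for 12 min at room temperature with a complex of 100 nM fluorescein-tagged pBACH1 decapeptide and 250 nM His-tagged BRCT protein. Buffer was phosphate pH 7.3 with EDTA, DTT and Tween 20. Disruption of binding lowers the polarization signal.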
TsaE inh = YjeE (TsaE) inhibition, E. coli. 71,000 tested, 0.05% active. Potency, µM. P0AF67. purified YjeE enzyme, qHTS inhibition assay. AID 605
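Fluorescence polarization of a BODIPY Texas Red–ADP probe (2 uM) bound to purified YjeE (10 uM) was read after 15 min room-temperature incubation with compounds. Loss of polarization marks inhibitors; ADP serves as titrated control.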
BRCT PPI red = inhibitors of human BRCA1 BRCT-phosphoprotein interaction (red fluorophore) | BRCT-phosphopeptide binding, red fluorescence polarization | Potency, µM (highest dose often 76.9 µM), usual class: inhibitors | 75,000 tested, 0.03% active
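Fluorescence polarization: 100 nM His-tagged BRCA1 BRCT with 100 nM TAMRA-labelled phospho-BACH1 decapeptide, phosphate buffer pH 7.3 with 150 mM NaCl, DTT, 0.01% Tween 20; 12 min RT. Binding inhibition seen as FP decrease.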
Hsp90 Hop PPI = changes Hsp90-Hop TPR2A binding signal, up or down; AlphaScreen TPR2A-His6 binding biotin-Hsp90 C-terminal peptide; Potency, µM (titrated, usually from 57 µM); 71,000 tested, 0.44% active; AID 595; active = well fitted curve in either direction with a large enough effect; inconclusive = small, poorly fitted or top-dose-only effect, or another doubt
DNA Pol III inh = inhibitors of bacterial DNA polymerase III holoenzyme; reconstituted DNA polymerase III holoenzyme replication, biochemical; Potency, µM (doses to about 57.1 µM); 71,000 tested, 0.25% active
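Reconstituted *E. coli* holoenzyme (0.35 nM Pol III, 1 nM beta, 154 nM SSB, 2 nM primase) was preincubated with compound for 15 min at RT. Synthesis on 1.4 nM ssM13Gori ran 35 min, then was stopped with PicoGreen/EDTA and read as dsDNA fluorescence.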
Tau fil binding = binders of human tau filaments. P10636. 71,000 tested, 2% active. AID 596. Potency, µM (top dose mostly 57.1 µM). recombinant tau filaments, thioflavin S fluorescence, 15 h; filaments grown with octadecylsulfate alongside compound;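 note: actives lower thioflavin S fluorescence by blocking filaments or displacing dye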
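Thioflavine S fluorescence (ex 450, em 510 nm) reports filaments formed from 1 uM human tau plus 30 uM ODS over 15 h at 37 C (10 mM HEPES pH 7.4, 100 mM NaCl, 5 mM DTT); compounds displacing dye or blocking filaments lower signal.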
Of the large screens only hits and unclear results are named; the others gave an inactive call; ! = repeats disagree. Unless noted, calls come from the whole dose curve; as a rule, active = well fitted curve in the direction sought with a large enough effect; inconclusive = small, poorly fitted or top-dose-only effect, or another doubt; inactive = no such curve, though single readings can be large; an effect the other way counts as inactive or inconclusive.

CN(N=O)c1ccc(/C=C\c2ccnc3ccccc23)cc1	TsaE inh inconclusive
Brc1ccc2[nH]c3nc(SCCN4CCOCC4)nnc3c2c1	Tau fil binding 13µM
c1cn(-c2cc(-c3ccc4c(c3)OCO4)ncn2)cn1	TsaE inh inconclusive
CC1CC(C)CN(CCC(=O)Nc2cccc(Cl)c2)C1 (stereo not drawn)	Tau fil binding 20µM
O=C(O)CN(CC(=O)O)Cc1cc2c(-c3ccccc3C(=O)O)c3cc(CN(CC(=O)O)CC(=O)O)c(=O)cc-3oc2cc1O	BRCT inh green 0.13µM, BRCT PPI red 0.63µM (no result: TsaE inh, Hsp90 Hop PPI, DNA Pol III inh, Tau fil binding)
CCNc1ncc2nc(C)c(=O)n(C)c2n1	none
Cn1c(=O)c(C(=O)COC(=O)c2cc(C(F)(F)F)nc3c(C(F)(F)F)cccc23)c(N)n(Cc2ccccc2)c1=O	none (no result: TsaE inh, Hsp90 Hop PPI, DNA Pol III inh, Tau fil binding)
COCCn1c(=O)c(-c2cccc(C#N)c2)nc2cnc(OCc3ccccc3)nc21	Tau fil binding 25.1µM
Cc1ccc2oc(-c3ccccc3)c(O)c(=O)c2c1	Tau fil binding 31.6µM
O=C(C1CCCCC1)N1CCC(c2nc3ccccc3[nH]2)CC1	none
COc1cccc(-c2nccc(NCCc3c[nH]c4ccc(OC)cc34)n2)c1	Hsp90 Hop PPI inconclusive, Tau fil binding 25.1µM
CCOC(=O)/C(C#N)=C1/C=Cc2ccccc2N1CC	Tau fil binding 16µM
Cc1ccc2c(c1)NCCO2	Tau fil binding 32µM
COc1ccc2nc(C)cc(N3CCOCC3)c2c1	none
CN1CCN(c2cc(-c3ccoc3)ncn2)CC1	none
O=C1c2ccccc2C(Nc2ccc(F)c(Cl)c2)N1Cc1ccco1 (stereo not drawn)	Tau fil binding 12.6µM
CCC/C=C(\CCC)C(NS(C)(=O)=O)c1ccccc1 (stereo not drawn)	none
CCNc1ncc2nc(-c3cccs3)c(=O)n(Cc3cccc(OC)c3)c2n1	none
Cc1cc(N)n2ncc(-c3ccccc3)c2n1	none
COCC(=O)Nc1ccc(N(C)C)cc1	none
O=c1c2cc(Cl)ccc2oc2nc3n(c(=O)c12)CCCS3	Tau fil binding 12.6µM
CCOc1ccc(NC2c3ccccc3C(=O)N2Cc2ccco2)cc1 (stereo not drawn)	Tau fil binding 15.8µM
O=c1c(O)c(-c2ccc(O)c(O)c2)oc2c(OC[C@H]3O[C@@H](O)[C@@H](O)[C@H](O)[C@@H]3O)c(O)cc(O)c12	Tau fil binding inconclusive (no result: BRCT inh green, BRCT PPI red)
CCCCNC(=O)c1cc2c(=O)n3cccc(C)c3nc2n(Cc2ccccc2)c1=N	Tau fil binding 0.2µM
CC1=NN(c2ccccc2)C(=O)[C@@H]1N=Nc1ccc(S(N)(=O)=O)cc1	Tau fil binding 4µM
O=C(Nc1cnn(C23CC4CC(CC(C4)C2)C3)c1)c1cnn2c(C(F)(F)F)cc(-c3ccco3)nc12	Tau fil binding 2µM
Cc1cc(C2(c3cc(C)c(O)cc3C)OS(=O)(=O)c3ccccc32)c(C)cc1O	none
CNCCCC12CCC(c3ccccc31)c1ccccc12	Tau fil binding 15.8µM!
CN(C)c1ncc2nc(-c3ccccc3)c(=O)n(C)c2n1	Hsp90 Hop PPI 12.6µM
Oc1c(C(O)(c2ccccc2)c2ccc3ccccc3c2O)ccc2ccccc12	Hsp90 Hop PPI inconclusive, Tau fil binding 1.26µM
COc1ccc(-c2cc(C(F)(F)F)n3nc(C(=O)Nc4cc(C)on4)cc3n2)cc1OC	Tau fil binding 1.6µM
Nc1nc(NCCc2ccc(O)cc2)nc2nc(-c3ccco3)nn12	Tau fil binding 31.6µM
CCOc1ccc(NC(=O)c2ccco2)cc1	none
C=Cc1c(C)c2cc3nc(cc4[nH]c(cc5nc(cc1[nH]2)C(C)=C5CCC(=O)O)c(CCC(=O)OC)c4C)[C@@]1(C)C3=CC=C(C(=O)OC)[C@H]1C(=O)OC (tested in a mixture with another compound)	Hsp90 Hop PPI 0.25µM, Tau fil binding 1.6µM
CC1=CC(=C2C(=O)c3ccccc3C2=O)C=C(C)N1Cc1ccco1	Tau fil binding 32µM
O=C(c1ccncc1)N1CCC2(CC1)CCN(C(c1ccccc1)c1ccccc1)CC2	none
CCOc1ccc(NCc2nnc(SCC(=O)Nc3cc(C)on3)n2-c2ccc(OC)cc2)cc1	Tau fil binding 15.8µM
CN1CCN(C(=O)CSc2nc(-c3cccs3)cc(-c3cccs3)c2C#N)CC1	Tau fil binding 7.94µM
COc1ccc(Cn2c(-c3ccco3)nc3oc4cc(OC)ccc4c(=O)c3c2=O)cc1	TsaE inh inconclusive, Tau fil binding 10µM
Oc1ccc(CNCc2ccccc2)c2cccnc12	Hsp90 Hop PPI inconclusive
NC(N)=NC[C@H](N)C(=O)O	none
O=C(NC12CC3CC(CC(C3)C1)C2)c1cc2nc(-c3ccco3)cc(C(F)(F)F)n2n1	Tau fil binding 13µM
CN(C)c1ncc2nc(-c3cccs3)c(=O)n(CCC#N)c2n1	none
O=c1c2ccccc2nc(-c2ccccc2)n1CCN1CCOCC1	none
NC([N-]/N=C/c1ccccn1)=[S]=[Fe].O=S(=O)(O)O	Hsp90 Hop PPI 1.26µM
Cc1ccc(-c2cc(C(=O)NCCCn3ccnc3)c3cc(Br)ccc3n2)o1	Tau fil binding 16µM
CCn1c2ccccc2c2cc(NC(=O)Cc3ccc(S(=O)(=O)N4CCOCC4)s3)ccc21	Tau fil binding 6.31µM
CN=C(NC#N)Nc1ccc(C2=NNC(=O)C[C@@H]2C)cc1	Tau fil binding 39.8µM!
O=C1c2ccccc2C(Nc2ccc(-c3nc4ccccc4[nH]3)cc2)N1Cc1ccco1 (stereo not drawn)	none
CC(C)=CCC/C(C)=C/CC/C(C)=C/CSc1ccccc1C(=O)O	none
Cc1cc(C)c2cc(C#N)c(SCC(=O)NCc3ccco3)nc2c1	Tau fil binding 20µM
O=C1c2ccccc2C(Nc2ccc3c(c2)OCO3)N1Cc1ccc2c(c1)OCO2 (stereo not drawn)	Tau fil binding 10µM
O=C1CCNc2cc3ccccc3cc21	Tau fil binding 20µM
CNCCCC1c2ccccc2C=Cc2ccccc21	Tau fil binding 5.01µM!
CCNc1ncc2nc(-c3ccccc3)c(=O)n(Cc3cccs3)c2n1	none
COC(=O)c1ccc(Sc2ccc(C)cc2)c(N)c1	none
Cc1ccnc(NC(=O)CN(C)S(=O)(=O)c2cccc3nsnc23)c1	none
CCOC(=O)COc1cccc2c(=O)n(CC(=O)N3CCc4ccccc43)ccc12	Tau fil binding 15.8µM
Cc1ccc2nc(NC(=O)CN(C)S(=O)(=O)c3cccc4nsnc34)sc2c1	Tau fil binding 16µM
CCCCOCCCn1c(-c2ccco2)nc2nc3ccccc3nc21	Tau fil binding 2µM
Cn1c(-c2ccccc2)cc2c3no[n+]([O-])c3ccc21	Tau fil binding 10µM
C[C@@H]1Nc2ccc(Cl)cc2S(=O)(=O)N1	none
